This is a sample that favours compounds with a hit; in the whole collection about 2.3% have one here.
Mcl1-Bid inh – Mcl-1/Bid interaction inhibition. Q07820. TR-FRET Mcl-1/Bid-Dy647 peptide binding, 1536-well. inhibition, % at 21.7 µM. actives 0.97% (n = 220,000). AID 1021;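 active = compounds that cut the binding signal by more than half at the single screening dose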;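 note: His-tagged Mcl-1 with europium anti-His antibody binding Bid BH3 peptide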
GLD-1 RNA inh – GLD-1-TGE RNA interaction inhibition (C. elegans) | purified GLD-1 + fluorescein TGE RNA, fluorescence polarization | inhibition, % at 5.96 µM | actives 0.44% (n = 320,000) | AID 2280;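 active = percent inhibition above a per-plate cutoff, the plate mean of test compounds plus 3 SD, cut at about 30% in these data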
Target sequence (Q17339 whole entry, looked up): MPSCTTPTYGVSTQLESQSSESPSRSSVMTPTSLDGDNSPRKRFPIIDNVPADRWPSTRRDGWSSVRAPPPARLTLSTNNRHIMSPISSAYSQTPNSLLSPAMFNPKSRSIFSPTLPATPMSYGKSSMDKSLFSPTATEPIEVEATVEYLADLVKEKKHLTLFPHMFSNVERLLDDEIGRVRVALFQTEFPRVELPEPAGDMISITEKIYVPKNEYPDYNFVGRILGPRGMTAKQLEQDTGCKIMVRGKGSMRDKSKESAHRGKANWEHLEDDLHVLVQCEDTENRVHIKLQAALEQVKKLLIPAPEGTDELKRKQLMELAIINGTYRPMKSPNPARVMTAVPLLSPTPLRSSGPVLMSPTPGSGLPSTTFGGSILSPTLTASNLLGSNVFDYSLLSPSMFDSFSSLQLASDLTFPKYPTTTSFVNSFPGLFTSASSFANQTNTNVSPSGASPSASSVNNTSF
BCLXL inh – blocks human Bcl-xL binding to Bim BH3 peptide | actives 0.7% (n = 320,000) | GST-Bcl-xL / FITC-Bim BH3 peptide fluorescence polarization | inhibition, % at 10.9 µM;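 active = inhibition above the mean of all tested compounds plus 3 SD, cutoff set per campaign, cut at about 30% in these data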;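 note: inhibitors lower millipolarization by displacing the labeled peptide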
MCL1-BIM inh – disrupts human MCL1 binding to BIM-BH3 peptide; GST-MCL1 / FITC-Bim-BH3 fluorescence polarization; inhibition, % at 10.9 µM; actives 0.68% (n = 320,000);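 active = inhibition above the mean inhibition of all tested compounds plus 3 SD, set per campaign, cut at about 40% in these data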;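 note: higher means more loss of mP so more displacement of Bim peptide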
Mcl1-Noxa inh – Mcl-1/Noxa interaction inhibition; TR-FRET Mcl-1/Noxa peptide binding, 2 h; AID 1022; actives 1.5% (n = 220,000); inhibition, % at 21.7 µM;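 active = compounds that cut the protein-peptide binding signal by more than 50% relative to plate controls in a single-dose test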;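 note: His-tagged Mcl-1 with rhodamine Noxa BH3 peptide and terbium anti-His antibody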
Bim-Mcl-1 – inhibitors of Bim-Mcl-1 interaction, human. Q07820. actives 0.1% (n = 190,000). inhibition, % at 10 µM. Bead-based flow cytometry, Bim peptide-Mcl-1 binding. AID 1009; in the data active = inhibition above about 40%
BCLXL inh confirm – counter-screen for MCL1 inhibitors: confirmation of human Bcl-xL inhibitors; shares compounds with MCL1-BIM inh; GST-Bcl-xL / FITC-Bim BH3 peptide FP binding; inhibition, % at 10.9 µM; actives 54% (n = 1,700); AID 2166;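 active = inhibition above a cutoff equal to the mean inhibition of all tested compounds plus 3 SD, cut at about 30% in these data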
MCL1 inh confirm – confirmation of human MCL1 and BIM-BH3 interaction inhibitors | shares compounds with MCL1-BIM inh | GST-MCL1 / FITC-Bim-BH3 fluorescence polarization | inhibition, % at 10.9 µM | actives 61% (n = 1,700) | AID 2168;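 active = inhibition above the average of all tested compounds plus 3 SD, cut at about 40% in these data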
GLD1 RNA confirm – confirmation of C. elegans GLD-1 TGE RNA binding inhibitors | AID 2459 | inhibition, % at 5.96 µM | GLD-1/FL-TGE RNA fluorescence polarization, biochemical | actives 10% (n = 550) | shares compounds with GLD-1 RNA inh;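 active = average inhibition across triplicates above the hit cutoff set in the primary screen, cut at about 32% in these data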
Numbers stand for hits; n = inactive; x = no result given; + = active, no number.

SMILES	Mcl1-Bid inh	GLD-1 RNA inh	BCLXL inh	MCL1-BIM inh	Mcl1-Noxa inh	Bim-Mcl-1	BCLXL inh confirm	MCL1 inh confirm	GLD1 RNA confirm
COc1cc(NC(=O)c2ccccc2)c(OC)cc1NC(C)=O	n	n	n	n	n	n	x	x	x
C=CCOc1ccc(CN(C)C(=O)c2ccc(CNS(=O)(=O)c3ccc(C)c(C)c3)cc2)cc1	x	n	n	n	x	x	x	x	x
CC1CCCN(c2nc3ccccc3nc2C(C#N)S(=O)(=O)c2ccccc2)C1 (stereo not drawn)	n	55	77	69	n	n	n	n	n
CCC(=O)OCCNc1cc(Sc2nc3ccccc3s2)c2nonc2c1[N+](=O)[O-]	n	38	62	60	58	n	56	72	n
CC(C(=O)Nc1ccc(C(=O)O)c(O)c1)N1C(=O)/C(=C\c2ccco2)SC1=S (stereo not drawn)	x	32	47	91	x	x	46	80	n
CC(=O)C1=C(c2ccccc2)NC(=S)NC1c1cc(Cl)c(OC(C)C)c(Cl)c1 (stereo not drawn)	n	n	n	n	n	n	x	x	x
c1ccc2[nH]c3cc4ncnc4cc3nc2c1	n	+	+	+	n	n	+	+	x
O=C1C2=C(SCCS2)C(=O)N1CCCO	n	75	87	92	n	n	74	94	49
Cc1ccc(NC(=O)CN2CCN(c3ccccn3)CC2)cc1S(=O)(=O)N(C)C	n	54	n	n	n	n	x	x	n
O=C(O)Cn1c2c(c3ccccc31)CCCC2	n	33	39	48	n	n	x	x	n
Nc1n[nH]c2cc(=O)n(-c3cccc(C(F)(F)F)c3)nc12	n	39	43	60	n	n	38	54	n
CCn1c(SCC(=O)Nc2ccccc2)nc2ccccc2c1=O	x	n	n	n	x	x	x	x	x
CCOC(=O)c1sc(=S)n(C)c1C	n	n	n	n	n	n	x	x	x
Cc1ccc(CNC(=O)CN(c2ccc(Cl)cc2)S(C)(=O)=O)cc1	x	n	n	n	x	x	x	x	x
CN1C(=O)c2ccc(N3CCCC3)cc2C1=O	n	36	48	63	n	n	47	55	n
CCCCn1c(=O)[nH]c2nc3cc(NC(C)=O)ccc3nc2c1=O	n	53	61	59	n	x	75	95	102
CN(C)CCCN1C(=O)c2cccc3c([N+](=O)[O-])ccc(c23)C1=O	n	48	76	77	n	n	92	125	n
CCn1c(CSc2ncccn2)nnc1SCC(=O)N1CCc2ccccc21	n	36	99	103	n	n	n	n	n
CC(C(=O)N(C)C1CCS(=O)(=O)C1)N1C(=O)/C(=C/c2ccco2)SC1=S (stereo not drawn)	x	n	n	n	x	x	x	x	x
Cc1ccccc1CNC(=O)C(=O)NCC1OCCCN1S(=O)(=O)c1cccs1 (stereo not drawn)	x	n	n	n	x	x	x	x	x
O=C(OCc1ccccc1Cl)C1CC(=O)N(Cc2ccco2)C1 (stereo not drawn)	x	n	n	n	x	x	x	x	x
COc1ccc(S(=O)(=O)N2CCOCC2)cc1NC(=O)COc1ncnc2ccccc12	n	n	n	n	n	n	x	x	x
COc1cc(OC)c(OC)cc1/C=C1/Cc2ccccc2C1=O	x	n	n	111	x	x	85	103	x
CCc1nc(Nc2cccc(F)c2)c2oc3ccccc3c2n1	x	n	n	n	x	x	x	x	x
Cc1ccc(S(=O)(=O)Nc2cc3c(C(=O)Nc4ccccc4)c(C)oc3c3ccccc23)cc1	n	128	n	n	n	n	x	x	105
SMILES	Mcl1-Bid inh	GLD-1 RNA inh	BCLXL inh	MCL1-BIM inh	Mcl1-Noxa inh	Bim-Mcl-1	BCLXL inh confirm	MCL1 inh confirm	GLD1 RNA confirm
COc1ccccc1/C=C\C(=O)NCC(=O)N/N=C(/C)c1cccc([N+](=O)[O-])c1	x	n	n	n	x	x	x	x	x
N#Cc1c(N)sc(=S)c2c1CCCCC2	n	56	87	113	71	n	62	76	n
C=CCNC(=O)/C(C#N)=C/c1ccccc1[N+](=O)[O-]	n	31	45	51	n	n	n	n	45
Cc1nn2c(N)csc2nc1=O	n	34	57	58	n	n	51	59	n
O=C1NC2(CCCCCC2)C(=O)N1Cc1c(F)cccc1Cl	x	n	n	n	x	x	x	x	x
O=C(c1ccccc1)[C@@H]1[C@@H]2C(=O)N(c3ccc(F)cc3)C(=O)[C@@H]2C2CCCN21 (stereo partly drawn)	n	37	64	62	n	x	58	62	n
CC1(C)CC(OC(=O)c2ccco2)CC(C)(C)N1O	n	35	43	n	n	n	x	x	n
COc1ccc(NC(=O)CN(C)C(=O)c2cc3c(s2)CCCCC3)cc1	x	n	n	n	x	x	x	x	x
CSc1c(C#N)c(N)nc2sc(C(=O)c3ccccc3)c(N)c12	n	33	51	58	n	x	71	87	n
COc1ccc(CN2C(=O)CN=C2Nc2cc(C)ccc2C)cc1	n	33	n	n	n	n	x	x	n
CCOc1ccc(OCCOC(=O)CN(C)S(=O)(=O)c2ccc(NC(C)=O)cc2)cc1	x	n	n	n	x	x	x	x	x
CN(C)c1ccc(/C=N/NC(=O)COc2ccccc2)cc1	n	n	n	n	n	n	x	x	x
CCCCn1c(N)c(NCCC)c(=O)[nH]c1=O	n	31	35	50	n	n	n	n	n
CN(CCO)c1nc(N)c2c(N)nc3c(c2c1C#N)CC(=O)N3C1CCCC1	n	n	n	n	n	n	x	x	x
COc1ccccc1-n1c(C)c2c(OC)cccc(=O)c2c1C	n	n	39	40	n	n	n	n	x
O=C(O)c1cc(S(=O)(=O)N2CC=C(c3ccccc3)CC2)ccc1O	x	n	n	n	x	x	x	x	x
CCCc1cc(=O)[nH]c(SCC(=O)Nc2oc(C)c3c(C)n[nH]c(=O)c23)n1	x	n	n	n	x	x	x	x	x
C[C@@]12CCC3[C@@](CCC4[C@@]3(C)CCC[C@@]4(C)C(=O)N3CCOCC3)(CC1=O)C2 (stereo partly drawn)	x	n	x	x	x	x	x	x	x
COc1ccc(C(=O)/C=C/c2ccc(N3CCCCC3)c([N+](=O)[O-])c2)c(OC)c1	n	n	n	n	n	n	x	x	x
C(=Nc1cccc2c(N=Cc3ccco3)cccc12)c1ccco1	n	43	82	76	58	n	n	n	n
